# Results filed as inconclusive are left out. Entries that show only a call come without a potency. Active and inactive are the calls of the source. Calls follow the shape of the dose curve; as a rule, active = well fitted inhibition curve with a large enough effect; inconclusive = small, poorly fitted or top-dose-only effect; inactive = flat fitted curve, though single readings scatter.
# Experiment: P-glycoprotein substrates identified in KB-8-5-11 adenocarcinoma cell line, qHTS therapeutic library screen (AID 1346987); also: nearly all actives have a fitted effect of over 65% in size
# Settings: KB-8-5-11 (P-gp overexpressing) viability, CellTiter-Glo, 72 h; series mostly up to 44.5 µM
# Outline: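 Steps: plate 500 KB-8-5-11 cells/well in DMEM + 10% FCS (colchicine removed); pin compounds in dose-response; incubate 72 h, 37 degree C, 5% CO2; add CellTiter-Glo, 5 min; read luminescence.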
# Potency is read from the fitted curve at half-maximal effect.
row,Structure (SMILES),Potency
1,Cn1c(=O)c2c(ncn2CCOC(=O)C(C)(C)Oc2ccc(Cl)cc2)n(C)c1=O,18.4 µM (active)
2,OC[C@@H](O)C(O)[C@H](O)CO,inactive
3,NCCN,inactive
4,CC(C)(C)C(=O)OCC(=O)[C@H]1CC[C@H]2[C@@H]3CCC4=CC(=O)CC[C@]4(C)[C@H]3CC[C@]12C,inactive
5,CO[C@H]1C[C@H](O[C@H]2[C@H](C)[C@@H](O[C@@H]3O[C@H](C)C[C@H](N(C)C)[C@H]3O)[C@@H](C)C[C@]3(CO3)C(=O)[C@H](C)[C@@H](O)[C@@H](C)[C@@H](C)OC(=O)[C@@H]2C)O[C@@H](C)[C@@H]1O,inactive
6,Nc1nccs1,inactive
7,C/C=C/C=C/C(=O)O,inactive
8,O=C(O)[C@H]1C(=CCO)O[C@H]2CC(=O)N12,inactive
9,NCC[C@H](O)C(=O)N[C@@H]1C[C@H](N)[C@@H](O[C@H]2O[C@H](CN)CC[C@H]2N)[C@H](O)[C@H]1O[C@H]1O[C@H](CO)[C@@H](O)[C@H](N)[C@H]1O,inactive
10,O[C@@H]([C@H](O)[C@H](O)CBr)[C@H](O)CBr,inactive
11,CC(C)[C@@H]1CC[C@@H](C)C[C@H]1O,inactive
12,CC[C@H](CC[C@@H](C)[C@H]1CC[C@H]2[C@@H]3CC=C4C[C@@H](O)CC[C@]4(C)[C@H]3CC[C@]12C)C(C)C,inactive
13,Cc1ncc(C[n+]2csc(CCOP(=O)(O)O)c2C)c(N)n1,inactive
14,S=C=Nc1ccc(N=C=S)cc1,inactive
15,CCOC(C)OCC,inactive
16,CCCC1C(=O)N2C(N(C)C)=Nc3ccc(C)cc3N2C1=O (centres undefined),inactive
17,NC(N)=NCC1COC2(CCCCC2)O1 (centres undefined),inactive
18,Cc1cc(=O)c(C(=O)N[C@@H](C(=O)N[C@@H]2C(=O)N3C(C(=O)O)=C(CSc4nnnn4C)CS[C@H]23)c2ccc(O)cc2)c[nH]1,inactive
19,C=C1c2c(Cl)ccc(O)c2C(O)=C2C(=O)[C@]3(O)C(O)=C(C(N)=O)C(=O)[C@@H](N(C)C)[C@@H]3[C@@H](O)[C@H]12,inactive
20,O=C(O)c1ccc(OCCn2ccnc2)cc1,inactive
21,O=C1CCC(c2ccccc2)(C2CCN(Cc3ccccc3)CC2)C(=O)N1 (centres undefined),inactive
22,CC(C)(C)NCC(O)c1ccc(O)c(CO)n1 (centres undefined),inactive
23,CCCC(=O)O,inactive
24,Nc1ncnc2c1ncn2CCOCP(=O)(O)O,inactive
25,CC/C=C\C/C=C\C/C=C\C/C=C\C/C=C\CCCC(=O)O,inactive
26,CCOC(=O)[C@@H](N)CS,inactive
27,[O]=[Bi][O]C(=O)[O][Bi]=[O],inactive
28,Cc1cc(C(=O)NCCc2ccc(S(=O)(=O)NC(=O)NN3CCCCCC3)cc2)no1,inactive
29,CCCCCCCCCc1ccc(OCCOCCO)cc1,4.61 µM (active)

# — PubChem BioAssay (NCATS)
